The results in this text go back to PubChem BioAssay (NCI).

Compounds without any hit were thinned out: in the full panel of roughly 83,000, 20% have a hit.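 Growth was measured after 48 h exposure to one concentration of compound in 96-well plates. Values under 10 count as active.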 Unmarked numbers belong to inactive results. The source made the active and inactive calls.

Among the test systems are NCI-H23 lung; NCI-H226 lung; NCI-H322M lung; HOP-62 NSCLC; NCI-H460 lung; HOP-92 NSCLC; NCI-H522 lung; A549/ATCC NSCLC; 786-0 renal; COLO 205 colon; DU-145 prostate; K-562 leukemia; MALME-3M melanoma; MDA-MB-231 breast; RXF 393 renal; SF-268 CNS; SF-295 CNS; SF-539 CNS; UACC-257 melanoma; M14 melanoma.
What all share (assay): NCI-60 one-dose screen, 48 h (100 = growth as untreated, 0 = no growth, -100 = all killed)
Holding throughout (settings): 10 µM unless noted

`Cc1ccc(NC(=O)c2sc3nc(C)c(Br)c(C)c3c2N)cc1`: the growth with NCI-H23 lung was 73.8%; in the experiment on NCI-H226 lung, 47.7%; with NCI-H322M lung it was 51.2%; in the experiment with HOP-62 NSCLC, 34.9%; in the experiment on NCI-H460 lung, 54.4%; with HOP-92 NSCLC, -5.03% (active). In addition, the growth in the experiment on NCI-H522 lung was 71.9%; in the experiment on A549/ATCC NSCLC, 67.7%; with 786-0 renal, 30.5%; in the experiment with COLO 205 colon, 84.9%; in the experiment on DU-145 prostate, 66.6%; in the experiment with K-562 leukemia, 95.5%. The growth with MALME-3M melanoma is 53.8%; in the experiment with MDA-MB-231 breast, 55.3%; in the experiment with RXF 393 renal, 43.3%; in the experiment on SF-268 CNS it was 49%; in the experiment on SF-295 CNS, 60%; in the experiment on SF-539 CNS, 65.1%. Also, the growth with UACC-257 melanoma was 90.3%; in the experiment with M14 melanoma it was 79%.
Turning to `COc1ccc(Nc2nc(-c3cc(O)c(C)c(C)c3O)cs2)cc1`, the growth in the experiment on NCI-H23 lung was 78.1%; in the experiment on NCI-H226 lung, 96.3%; in the experiment with NCI-H322M lung, 90.9%; in the experiment on HOP-62 NSCLC, 69.9%; in the experiment on NCI-H460 lung it was 39%; in the experiment with HOP-92 NSCLC, 90.5%. Moreover, the growth in the experiment on NCI-H522 lung was 34.8%; in the experiment on A549/ATCC NSCLC, 58%; in the experiment with 786-0 renal, 102%; in the experiment on COLO 205 colon it was 115%; in the experiment on DU-145 prostate it was 87.3%; with K-562 leukemia it was 23.9%. For the same compound, the growth in the experiment with MALME-3M melanoma is 95.2%; with MDA-MB-231 breast, 88.5%; in the experiment on RXF 393 renal, 78.7%; with SF-268 CNS, 64.7%; in the experiment with SF-295 CNS it was 84.1%; with SF-539 CNS it was 81.6%. Further, the growth in the experiment on UACC-257 melanoma was 98.1%; with M14 melanoma, 76.2%.
`O=C(c1ccncc1)N1N=C(c2ccc(Cl)cc2)C[C@H]1c1cn(-c2ccccc2)nc1-c1ccccc1`: the growth is 91.5% with NCI-H23 lung; 89.9% with NCI-H226 lung; 92.7% in the experiment with NCI-H322M lung; 92.8% with HOP-62 NSCLC; 88.2% in the experiment on NCI-H460 lung; 67% with HOP-92 NSCLC. For the same compound, the growth was 96.1% with NCI-H522 lung; 81.7% with A549/ATCC NSCLC; 97.9% in the experiment on 786-0 renal; 119% with COLO 205 colon; 99.8% in the experiment with DU-145 prostate; 90.5% in the experiment on K-562 leukemia. Also, the growth in the experiment with MALME-3M melanoma was 108%; with MDA-MB-231 breast, 69.6%; in the experiment on RXF 393 renal, 87.6%; in the experiment with SF-268 CNS, 89.4%; with SF-295 CNS it was 78.8%; in the experiment on SF-539 CNS, 81.2%. Besides, the results for the growth in the experiment on UACC-257 melanoma and with M14 melanoma were 89.6% and 107%, respectively.
In the case of `COc1ccc(-c2nc3c(ncc4ccc(=O)[nH]c43)s2)cc1`, the growth in the experiment on NCI-H23 lung is 78.8%; with NCI-H226 lung it was 76.1%; in the experiment with NCI-H322M lung, 77.7%; in the experiment on HOP-62 NSCLC it was 90.2%; with NCI-H460 lung, 40.8%; in the experiment with HOP-92 NSCLC, 87.7%. The growth in the experiment with NCI-H522 lung is 85.3%; in the experiment with A549/ATCC NSCLC, 56.1%; in the experiment on 786-0 renal it was 88.3%; in the experiment on COLO 205 colon it was 83.6%; in the experiment on DU-145 prostate it was 67.7%; with K-562 leukemia, 93.3%. The growth with MALME-3M melanoma was 93.9%; in the experiment on MDA-MB-231 breast it was 81.5%; with RXF 393 renal, 88.5%; in the experiment with SF-268 CNS, 76.6%; with SF-295 CNS, 88.1%; in the experiment on SF-539 CNS, 84%. Further, the growth in the experiment on UACC-257 melanoma was 118%; in the experiment with M14 melanoma, 74.7%.
Consider `C#CCOc1cccc(Nc2ncnc3ccc(NC(=O)C=C)cc23)c1`, for which the growth was 65.4% with NCI-H23 lung; 61.8% in the experiment with NCI-H226 lung; 2% (active) in the experiment with NCI-H322M lung; 58.4% in the experiment on HOP-62 NSCLC; 81.2% in the experiment on NCI-H460 lung; 14.7% with HOP-92 NSCLC. In addition, the growth with NCI-H522 lung is 15.9%; in the experiment with A549/ATCC NSCLC, 34.2%; in the experiment on 786-0 renal, 35.2%; in the experiment with COLO 205 colon it was 68.4%; in the experiment with DU-145 prostate it was 24.1%; with K-562 leukemia it was 46%. Besides, the growth in the experiment on MALME-3M melanoma is 60.8%; with MDA-MB-231 breast, 54%; in the experiment with RXF 393 renal, 2.49% (active); with SF-268 CNS it was 40.2%; with SF-295 CNS, 66.2%; with SF-539 CNS it was 32.1%. For the same compound, the growth in the experiment with UACC-257 melanoma was 54.9%; in the experiment with M14 melanoma, 51.4%.
Regarding `Nc1n[nH]c2cccc(C#Cc3cccc(NC(=O)c4cc(F)cc(C(F)(F)F)c4)c3)c12`, the growth in the experiment with NCI-H23 lung is 65.8%; in the experiment on NCI-H226 lung, 46.6%; in the experiment on NCI-H322M lung it was 93.9%; with HOP-62 NSCLC it was 95.2%; in the experiment on NCI-H460 lung it was 77.8%; in the experiment on HOP-92 NSCLC, 39.1%. Moreover, the growth is 62.6% with NCI-H522 lung; 84.4% in the experiment with A549/ATCC NSCLC; 86.4% in the experiment on 786-0 renal; 83.7% in the experiment on COLO 205 colon; 97.9% with DU-145 prostate; 9.27% (active) in the experiment with K-562 leukemia. The growth was 53% in the experiment on MALME-3M melanoma; 48.1% in the experiment with MDA-MB-231 breast; 62.8% in the experiment on RXF 393 renal; 73.6% with SF-268 CNS; 81.3% in the experiment with SF-295 CNS; 44% in the experiment with SF-539 CNS. The results for the growth in the experiment with UACC-257 melanoma and with M14 melanoma were 88.5% and 41.9%, respectively.
As for `C/C(=N\O)c1ccc(Cl)cc1`, the growth in the experiment on NCI-H23 lung was 110%; in the experiment on NCI-H226 lung it was 106%; in the experiment with NCI-H322M lung, 123%; with HOP-62 NSCLC, 95.7%; in the experiment with NCI-H460 lung, 112%; with HOP-92 NSCLC, 65.3%. Besides, the growth in the experiment with NCI-H522 lung was 105%; in the experiment with A549/ATCC NSCLC, 97.9%; in the experiment on 786-0 renal, 107%; in the experiment with COLO 205 colon, 108%; in the experiment on DU-145 prostate, 121%; in the experiment with K-562 leukemia, 100%. The growth was 137% in the experiment on MALME-3M melanoma; 116% with MDA-MB-231 breast; 141% in the experiment with RXF 393 renal; 127% in the experiment with SF-268 CNS; 118% in the experiment with SF-295 CNS; 114% in the experiment on SF-539 CNS. In addition, the figures for the growth with UACC-257 melanoma and in the experiment on M14 melanoma were 89.5% and 114%, respectively.
